The values that follow come from PubChem BioAssay (NCATS).

Records with an inconclusive call do not appear. Unmarked numbers belong to inactive results. Calls of active or inactive are those of the source. Unless noted, calls follow the shape of the dose curve; as a rule, active = well fitted curve in either direction with a large enough effect (not every such curve was filed as active); inconclusive = small, poorly fitted or top-dose-only effect, or another doubt; inactive = flat fitted curve, though single readings scatter.

The nature of assay [1]: AP1 Signaling Pathway (AID 357). Also: % is scaled to controls: 0 for no effect and ±100 for the full control effect. Conditions: ME-180 (cervical carcinoma) AP-1-bla reporter, EGF-induced, beta-lactamase ratio, 5 h. The essentials:
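AP-1-bla ME-180 cells with beta-lactamase reporter under AP-1 response element, stimulated with EC50 EGF; compounds titrated, 5 hours at 37 degrees Celsius. CCF4 read at 460/530 nm ratio; positive and negative modulators judged by AC50.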

Assay [2] can be described thus: NFAT Signaling Pathway (AID 444).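 Also: carbachol stimulus at about its EC50 of 1 µM final; % is scaled to controls: 0 for no effect and ±100 for the full control effect.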 To be noted: Jurkat NFAT-bla M1, carbachol, beta-lactamase ratio, 5 h. The essentials: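 Jurkat cells carrying an NFAT-driven β-lactamase reporter and co-transfected muscarinic M1 receptor were treated with compound plus carbachol (1 uM final, an EC50 level) for 5 h at 37 °C. CCF4 loading followed for 1 h at RT; 460/530 nm ratio gave %activity.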

Assay [3] has as its target Cytochrome P450 1A2 (Homo sapiens) (UniProt P05177). The experiment in a line: p450-cyp1a2 (AID 410; calls by dose curve; also: potency is read from the fitted curve at half-maximal effect;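 as to activity change, negative = inhibition: -100% = full effect of reference inhibitor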). To be noted: recombinant CYP1A2, luciferin-ME demethylation, luminescence; series mostly up to 57 µM. The essentials: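 O-Demethylation of luciferin 6' methyl ether by human CYP1A2 is monitored as luciferase luminescence. Substrate sits at Km (100uM); enzyme is 20nM. Values are scaled to 57 uM furafylline as maximal inhibition.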

A short description of assay [4]: Cell Viability - BJ (AID 421; calls by dose curve;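 also: potency is read from the fitted curve at half-maximal effect; cells exposed to compound for 40 hours at 37 °C before readout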). To be noted: BJ fibroblast viability, qHTS. The essentials:
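Normal human BJ foreskin fibroblasts, 1500/well in complete medium, treated 40 hr at 37 °C. Cellular ATP by CellTiter-Glo luminescence; normalized to DMSO and 100 uM tamoxifen, AC50 from Hill fit.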

Assay [5] can be described thus: Cell Viability - Jurkat (AID 426;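 active = dose-dependent loss of cell ATP signal giving a full or clear fitted curve, ranked by lower potency value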; also: potency is read from the fitted curve at half-maximal effect). Conditions: qHTS. The method in brief: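 Cells of the human T-cell leukemia line Jurkat (E6-1) are seeded at 5000 per well, treated with compound across a concentration range for 40 hours at 37 °C, then lysed with CellTiter-Glo; luminescence reports ATP.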
A short description of assay [6]: Cell Viability - Hek293 (AID 427;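 active = compounds whose dose-response curve shows a full or clear partial loss of cell viability, called from curve shape rather than a numeric limit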;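 also: potency is read from the fitted curve at half-maximal effect; cells exposed to compound for 40 hours at 37 °C before reading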). To be noted: qHTS. The essentials: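 HEK293 cells in complete medium were exposed to compound for 40 hr at 37 °C, then cellular ATP was read by CellTiter-Glo luminescence. Data were normalized to DMSO (basal) and 100 uM tamoxifen (100% inhibition), and AC50 came from Hill fits.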
Assay [7] can be described thus: Cell Viability - HepG2 (AID 433; calls by dose curve;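 also: potency is read from the fitted curve at half-maximal effect; potency for ATP loss meaning cytotoxicity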). Conditions: qHTS. The essentials:
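HepG2 cells, 1500 per well, treated 40 hr at 37 °C in complete medium; viability from intracellular ATP by CellTiter-Glo luminescence. Normalized to DMSO and 100 uM tamoxifen; AC50 from Hill fit of qHTS concentration-response.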

A short description of assay [8]: Cell Viability - SK-N-SH (AID 435; calls by dose curve;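 also: potency is read from the fitted curve at half-maximal effect; compound exposure lasted 40 h at 37 °C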). To be noted: SK-N-SH neuroblastoma cell viability qHTS. The method in brief:
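SK-N-SH neuroblastoma cells (1500/well) treated 40 h at 37 °C in complete medium; viability read as cellular ATP by CellTiter-Glo luminescence. Normalized to DMSO and 100 uM tamoxifen; AC50 from Hill fits of qHTS concentration-response.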

The nature of assay [9]: Cell Viability - MRC5 (AID 434; calls by dose curve;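 also: potency is read from the fitted curve at half-maximal effect; potency reflects cytotoxicity seen as loss of intracellular ATP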). To be noted: MRC5 lung fibroblast viability, qHTS. The method in brief:
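Decrease in intracellular ATP, quantified by luciferase light output, reflects compound toxicity toward MRC5 cells exposed for 40 hr in complete culture medium. Concentration-response curves, scaled between DMSO and 100 uM tamoxifen, gave AC50 values.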

Cytochrome P450 1A2 (Homo sapiens), sequence (P05177 whole entry, looked up): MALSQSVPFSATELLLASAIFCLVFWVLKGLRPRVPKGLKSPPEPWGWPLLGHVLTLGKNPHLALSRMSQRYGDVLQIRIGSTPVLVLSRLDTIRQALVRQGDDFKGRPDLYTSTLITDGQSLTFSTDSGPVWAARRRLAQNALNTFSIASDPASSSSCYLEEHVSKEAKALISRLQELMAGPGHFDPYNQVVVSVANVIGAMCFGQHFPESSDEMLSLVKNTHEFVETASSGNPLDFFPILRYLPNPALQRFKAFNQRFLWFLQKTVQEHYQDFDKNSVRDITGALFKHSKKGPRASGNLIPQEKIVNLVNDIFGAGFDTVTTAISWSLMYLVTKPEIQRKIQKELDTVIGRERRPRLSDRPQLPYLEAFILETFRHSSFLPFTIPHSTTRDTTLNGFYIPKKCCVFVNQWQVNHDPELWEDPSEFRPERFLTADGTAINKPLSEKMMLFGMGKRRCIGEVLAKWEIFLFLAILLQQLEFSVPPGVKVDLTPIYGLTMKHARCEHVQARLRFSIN

Consider `COc1ccc2c(c1OC)C(=O)O[C@@H]2[C@H]1c2c(cc3c(c2OC)OCO3)CCN1C`, for which the activity change, negative = inhibition in assay [1] (at 17.2 µM (top of the series)) was -3.96%; in assay [2] (at 17.2 µM (top of the series)) it was -10.3%.

Turning to `CC(=O)OCC1=C(C(=O)O)N2C(=O)[C@@H](NC(=O)Cc3cccs3)[C@H]2SC1`, the activity change, negative = inhibition in assay [1] (at 17.2 µM (top of the series)) is -3.26%; in [2] (at 17.2 µM (top of the series)) it was 0.294%.

As to `C[C@]12CCC(=O)C=C1CC[C@@H]1[C@@H]2C(=O)C[C@@]2(C)[C@H]1CC[C@]2(O)C(=O)CO`, the figures for the activity change, negative = inhibition in assay [1] (at 17.2 µM (top of the series)) and in assay [2] (at 17.2 µM (top of the series)) were 7.64% and -6.84%, respectively.

Consider `CN(C)[C@@H]1C(=O)C(C(N)=O)=C(O)[C@@]2(O)C(=O)C3=C(O)c4c(O)ccc(Cl)c4[C@@H](O)[C@H]3C[C@@H]12`, for which the activity change, negative = inhibition in assay [1] (at 17.2 µM (top of the series)) is -3.11%; in assay [2] (at 17.2 µM (top of the series)) it was 0.847%.

In the case of `O=C(O)CCCCCCCC(=O)O`, the Potency result in assay [3] was “inactive”. In addition, in assay [2] (at 38 µM (top of the series)), the activity change, negative = inhibition is -0.521%.

Consider `COCC(=O)O[C@]1(CCN(C)CCCc2nc3ccccc3[nH]2)CCc2cc(F)ccc2[C@@H]1C(C)C`, for which the Potency in [3] is 31.6 µM (active). For the same molecule, the activity change, negative = inhibition in assay [2] (at 38 µM (top of the series)) was -15.7%.

Take `Nc1ncn([C@@H]2O[C@H](CO)[C@@H](O)[C@H]2O)c(=O)n1`: the Potency in [4] was above 92 µM; in assay [5], 1.01 µM (active); in assay [6] it was 6.9 µM (active); in [7] it was above 92 µM; in [8] it was 16.6 µM (active).

For the molecule `CCCCOCCOCCOCc1cc2c(cc1CCC)OCO2`, the Potency in assay [4], in assay [5], in assay [6], in [7], in assay [9] and in [8] was above 92 µM in each case.

For `CN(C)CCCN1c2ccccc2Sc2ccccc21`, the activity change, negative = inhibition in assay [2] (at 38 µM (top of the series)) is -83.6% (active).

Turning to `COCCOC(=O)C1=C(C)NC(C)=C(C(=O)OC(C)C)C1c1cccc([N+](=O)[O-])c1` (configuration not stated), the activity change, negative = inhibition in assay [1] (at 17.2 µM (top of the series)) was -20.8%; in assay [2] (at 17.2 µM (top of the series)), -7.25%.

Turning to `COC(=O)[C@@H](N)Cc1ccc(O)c(O)c1`, the activity change, negative = inhibition is 2.14% in assay [1] (at 38 µM (top of the series)) and 5.8% in assay [2] (at 38 µM (top of the series)).

`O=c1[nH]c(=O)n([C@H]2C[C@H](O)[C@@H](CO)O2)cc1Br`: the Potency in [4], in [6], in [7], in [9] and in assay [8] was above 92 µM each time.

On to `C[C@]12C=CC(=O)C=C1CC[C@H]1[C@@H]3C[C@@H](O)[C@](O)(C(=O)CO)[C@@]3(C)C[C@H](O)[C@@]12F`, for which the activity change, negative = inhibition in assay [1] (at 17.2 µM (top of the series)) is -5.22%; in assay [2] (at 17.2 µM (top of the series)) it was 16.1%.

`NC(=Nc1ccccc1)Nc1ccccc1`: the Potency in [4], in assay [5], in [6], in assay [7], in assay [9] and in [8] was above 92 µM throughout.

On to `CO[C@@]1(NC(=O)CSCC#N)C(=O)N2C(C(=O)O)=C(CSc3nnnn3C)CS[C@@H]21`, for which the activity change, negative = inhibition was 6.1% in [1] (at 17.2 µM (top of the series)) and -23.9% in [2] (at 17.2 µM (top of the series)).

`CCC(=O)c1ccc2c(c1)N(CCCN(C)C)c1ccccc1S2`: the Potency in assay [3] was 0.631 µM (active). Besides, the activity change, negative = inhibition in assay [2] (at 38 µM (top of the series)) is -89.3% (active).

Turning to `Cc1nc2c([nH]1)c(=O)n(C)c(=O)n2Cc1ccco1`, the activity change, negative = inhibition in assay [1] (at 38 µM (top of the series)) is -6.02%; in [2] (at 38 µM (top of the series)) it was -9.82%.
